# In ChEMBL document CHEMBL3988442, “University of Dundee, Small-Polar-MMV Screening Library” (2021):
# Hit rate of the full screen: of about 48,000 compounds, about 13,000 (27%) showed an effect of 50% or more. The list shows a part of the results.
# Tested on: Wolbachia pipientis
# Assay: Anti-Wolbachia Cell-Based Screen
# Format: functional
# Design: scale not given: in the data most compounds retested in dose-response had high values
# Conditions: 5 µM
row,SMILES,Percent Effect [%]
1,Cc1cnc(N2CCCOC(CN3CCCCC3)C2)nc1 (configuration not stated),-5.032
2,CCC(=O)NC1CCCN(C(=O)c2ccc(OCC3CC3)nc2)C1 (configuration not stated),-1.285
3,Cc1nn(C)c(C)c1-c1ccnc(N(C)Cc2noc(C(C)C)n2)n1,-9.96
4,O=C(c1ccoc1)N1CCn2nc(CN3CCSCC3)cc2C1,-1.758
5,O=C1CC2(CCN(Cc3ccoc3)C2)CN1c1ccc2c(c1)OCO2 (configuration not stated),2.94
6,c1nc(N2CCc3[nH]cnc3C2)c2cc[nH]c2n1,98.13
7,Cn1ccnc1-c1ccc(NC[C@H]2CCc3ccccc3O2)nn1,2.045
8,CC(C)CCNC(=O)C(c1cccc(F)c1)N(C)C (configuration not stated),-2.485
9,Cc1nc(CN2CCCC(Nc3ncnc4c3CCC4)C2)no1 (configuration not stated),-2.2
10,Cc1cccc(CN2CCCC2c2cccc(CCC(=O)O)n2)c1 (configuration not stated),96.42
11,Cc1ccsc1C(=O)N1CCCC(c2[nH]ncc2S(C)(=O)=O)C1 (configuration not stated),116.3
12,O=C(NC[C@H]1CCCO1)c1ccc(S(=O)(=O)N2C[C@@H]3C[C@H]2CN3)cc1,-5.829
13,CC(C)CNC[C@H]1COCc2nc3cccnc3n21,-3.474
14,CCN(c1cc(C)cc(C)c1)S(=O)(=O)c1cc(C(=O)O)cs1,116.9
15,O=C1C(Sc2nc(=O)ccn2C2CC2)CCN1c1ccccc1 (configuration not stated),-7.516
16,CN1N=C(C(=O)N2CCCC(CCc3ccccc3F)C2)CCC1=O (configuration not stated),-18.53
17,CN(C)C(=O)CO[C@@H]1CN(Cc2ccccc2)[C@@H]2CCCO[C@@H]21,-2.745
18,COc1ccc2c(c1)C(C(=O)N(C)CCc1cnn(C)c1)CC(=O)N2 (configuration not stated),2.797
19,CC(CCNC(=O)N(C)CC1CCOCC1)N1CCCCC1 (configuration not stated),-7.573
20,COc1ccccc1-c1nnc([C@H]2CCN(C(C)=O)C2)o1,4.286
21,O=C(NC1CC1)N1CCc2ccc(=O)n(Cc3ccncc3)c2CC1,23.4
22,CNC(=O)Cc1cc2nccc(-c3c(OC)cccc3OC)n2n1,105.1
23,Clc1cc(NCc2ccncc2)nc2[nH]ccc12,93.22
24,CCO[C@@H]1C[C@H]2CN(Cc3ccc(C)o3)CCN2C1.O=C(O)C(F)(F)F.O=C(O)C(F)(F)F,-6.795

row,SMILES,Percent Effect [%]
1,CC(C)NC(=O)CC(C)NCc1ccc(F)cc1Cl (configuration not stated),10.92
2,CCN(CC)C(=O)Cn1cc(C(=O)NCCCc2scnc2C)nn1,7.072
3,Cc1cc(Nc2ccc3c(c2)CC(=O)N3)nc(C(C)C)n1,5.406
4,Cn1c(CN2CCOCC2)nnc1C1CCN(C(=O)C2CCCC2)CC1,-7.454
5,C[C@@H]1CN(C(=O)C2(Cn3cccn3)CC2)CC[C@@]1(O)C1CC1,95.17
6,Cc1cnn(CC2CCCCN2C(=O)c2nccnc2N)c1 (configuration not stated),123.3
7,CC1(C)CNC(=O)c2nc(CCN3CCCCC3CO)[nH]c2C1 (configuration not stated),-22.93
8,Cc1nnc(C(C)Nc2ccc(OCCc3ccccc3)nc2)o1 (configuration not stated),-0.9062
9,Cc1noc(C)c1CN1CCn2c(CN3CCN(C)CC3)cnc2C1.O=C(O)C(F)(F)F.O=C(O)C(F)(F)F.O=C(O)C(F)(F)F,-4.762
10,CNc1cc(C)nc(-c2cc(NC3CCNCC3)nc3[nH]ccc23)n1,81.74
11,COc1ccc(C[C@H]2CN(c3cc(OC)ncn3)CC[C@@H]2OC)cc1.O=C(O)C(F)(F)F,-9.694
12,COc1cc(N2CCn3cc(CNc4ccccn4)nc3C2)ncn1,0.6158
13,CCO[C@H]1CN(C)C[C@@H]1NC(=O)c1c[nH]nc1C1CCCCC1,-8.959
14,O=C(NCCC1=CCCCC1)NCc1nnc2n1CCC2,7.36
15,Cc1nn(C)c(Cl)c1C1CCCN1C(=O)c1cnn(C)c1C1CC1 (configuration not stated),93.32
16,OC(CNC1CCOCC1)c1cccc(OCc2ccccc2)c1 (configuration not stated),100.2
17,O=C(Nc1cc(F)ccc1OCC1CCCO1)N1CCCC1 (configuration not stated),75.82
18,CC(=O)N1[C@H](CN(C)C)C[C@@H]2CN(c3ncc(F)cn3)CC[C@@H]21.O=C(O)C(F)(F)F.O=C(O)C(F)(F)F,-11.57
19,CC(=O)NC1(C(=O)N2CCC(Nc3cccnn3)CC2)CCCCC1,6.747
20,COc1ccccc1CNC(=O)c1ccccc1-n1cnc(CN)c1,104.3
21,CC(C)N(C)CCNC(=O)NCc1ccccc1-n1cccn1,-1.809
22,Cc1ccc(S(=O)(=O)Cc2noc([C@@H]3C[C@@H](O)CN3C)n2)cc1,-3.09
23,COc1ccccc1OCc1cc(C(=O)N2C[C@@H](C)O[C@@H](C)C2)n[nH]1,-20.33
24,CN(CCn1cccn1)S(=O)(=O)N1CCCC1c1ccco1 (configuration not stated),-2.44

row,SMILES,Percent Effect [%]
1,CCS(=O)(=O)N1CCOC2(CCCN(c3cnccn3)C2)C1.O=C(O)C(F)(F)F (configuration not stated),-12.03
2,Cc1ncc(CNCC2CCC(C(N)=O)CC2)n1-c1ccccc1 (configuration not stated),-1.319
3,CS(=O)(=O)CCSCc1cccc2cccnc12,-12.23
4,CS(=O)(=O)NC1CCN(C(=O)NCCc2ccccc2F)CC1,4.744
5,Cc1c[nH]c(CN2CCCn3nc(CNS(C)(=O)=O)cc3C2)n1,-1.605
6,N#Cc1cccnc1N1CCC(Nc2ccccc2)C1 (configuration not stated),96.82
7,Cc1cc(N(C)C)nc(N2CC(n3cccn3)C2)n1,-0.4027
8,Cc1ccc(C(=O)N(C)Cc2ccc(Br)s2)c(=O)[nH]1,139.4
9,CCCC(C)C(=O)Nc1ccc(OC)nc1N1CCN(C(C)=O)CC1 (configuration not stated),-14.17
10,COCC1CCCN(c2cncc(OCc3ccccc3)n2)C1 (configuration not stated),88.62
11,CC(NCc1cnc(C2CCC2)s1)c1ccc(-n2cccn2)cc1 (configuration not stated),-14.42
12,CN1CCN(C(=O)c2cccn2C)Cc2cccnc21,105.6
13,CCC(C)(C)n1nnnc1C(c1cccs1)N1CCCCC1 (configuration not stated),117.5
14,CCCN1C[C@H]2CC[C@@H]1CN(C(=O)c1ccc(N(C)CCO)cc1)C2,-0.2946
15,Cc1oncc1C(=O)N1C[C@H]2CCCC(N(C)Cc3cccs3)[C@H]2C1.O=C(O)C(F)(F)F (some centres not stated),13.96
16,O=C(NCCN1CCOCC1)NCC(O)c1cccc(F)c1 (configuration not stated),-0.6049
17,CN(C)c1nccc(C2CN(c3cnccn3)CCO2)n1 (configuration not stated),85.29
18,CCC(C)N1CCc2c(C(=O)N(C)Cc3ccccn3)nn(C)c2C1 (configuration not stated),-11.92
19,CC(C)CNC(=O)CNC(=O)NC(C)COc1ccccc1F (configuration not stated),103.7
20,CN1CCCC(c2cccc(Cc3ccccc3Cl)n2)C1 (configuration not stated),-5.601
21,O=S(=O)(NCCNc1cc(-n2cccn2)ncn1)c1cccs1,12.03
22,CCC(CC)CN(C)Cc1nc(-c2ccccc2NS(C)(=O)=O)oc1C,-3.021
23,CCn1cc(CN2CCCn3nc(CNS(C)(=O)=O)cc3C2)c(C)n1,-7.534
24,O=C(O)C(F)(F)F.O=C(c1ccccc1)N1CCCC2(CCN2Cc2cccc(F)c2)C1 (configuration not stated),106.4
